# Measurements published in ChEMBL document CHEMBL1961873, “Compounds: GSK PKIS; Assays: Nanosyn kinase panel” (2012).
# Tests used:
# [1] = molecular target: T1, Serine/threonine-protein kinase Nek9 (Homo sapiens) (UniProt Q8TD19); settings: at 1 µM;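 also: each value is a mean percent inhibition of NEK9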
# T1 sequence (whole entry): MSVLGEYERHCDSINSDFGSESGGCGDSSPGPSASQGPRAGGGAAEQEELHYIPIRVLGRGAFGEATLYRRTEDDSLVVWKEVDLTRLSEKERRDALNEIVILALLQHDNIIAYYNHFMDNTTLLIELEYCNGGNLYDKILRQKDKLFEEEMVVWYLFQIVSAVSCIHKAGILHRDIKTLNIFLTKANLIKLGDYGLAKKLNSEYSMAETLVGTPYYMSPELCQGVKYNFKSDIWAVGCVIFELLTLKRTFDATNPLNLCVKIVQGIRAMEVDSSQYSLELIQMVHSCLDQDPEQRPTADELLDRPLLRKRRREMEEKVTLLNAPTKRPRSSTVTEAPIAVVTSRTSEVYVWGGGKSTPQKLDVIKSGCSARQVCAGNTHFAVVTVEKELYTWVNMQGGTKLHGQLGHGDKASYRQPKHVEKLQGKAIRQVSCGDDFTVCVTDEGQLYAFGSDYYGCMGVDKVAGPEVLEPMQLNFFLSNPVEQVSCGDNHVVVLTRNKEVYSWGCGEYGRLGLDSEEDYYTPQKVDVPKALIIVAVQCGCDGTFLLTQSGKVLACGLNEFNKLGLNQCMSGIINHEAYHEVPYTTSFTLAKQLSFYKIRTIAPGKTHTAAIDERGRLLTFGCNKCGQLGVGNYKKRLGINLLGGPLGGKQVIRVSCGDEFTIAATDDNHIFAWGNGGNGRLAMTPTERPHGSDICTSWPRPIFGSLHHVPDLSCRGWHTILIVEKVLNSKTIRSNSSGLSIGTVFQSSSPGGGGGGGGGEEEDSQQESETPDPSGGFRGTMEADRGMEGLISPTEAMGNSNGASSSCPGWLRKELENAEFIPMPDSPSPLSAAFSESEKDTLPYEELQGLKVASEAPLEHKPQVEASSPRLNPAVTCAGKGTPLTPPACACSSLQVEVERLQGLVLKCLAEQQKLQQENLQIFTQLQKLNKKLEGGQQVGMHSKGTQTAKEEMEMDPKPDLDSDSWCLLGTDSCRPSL
# [2] = molecular target: Serine/threonine-protein kinase PLK1 (Homo sapiens) (UniProt P53350); settings: at 0.1 µM
# [3] = molecular target: Serine/threonine-protein kinase PLK1 (Homo sapiens) (UniProt P53350); settings: at 1 µM
# [4] = molecular target: T2, Dual specificity protein kinase TTK (Homo sapiens) (UniProt P33981); settings: at 0.1 µM
# T2 sequence (whole entry): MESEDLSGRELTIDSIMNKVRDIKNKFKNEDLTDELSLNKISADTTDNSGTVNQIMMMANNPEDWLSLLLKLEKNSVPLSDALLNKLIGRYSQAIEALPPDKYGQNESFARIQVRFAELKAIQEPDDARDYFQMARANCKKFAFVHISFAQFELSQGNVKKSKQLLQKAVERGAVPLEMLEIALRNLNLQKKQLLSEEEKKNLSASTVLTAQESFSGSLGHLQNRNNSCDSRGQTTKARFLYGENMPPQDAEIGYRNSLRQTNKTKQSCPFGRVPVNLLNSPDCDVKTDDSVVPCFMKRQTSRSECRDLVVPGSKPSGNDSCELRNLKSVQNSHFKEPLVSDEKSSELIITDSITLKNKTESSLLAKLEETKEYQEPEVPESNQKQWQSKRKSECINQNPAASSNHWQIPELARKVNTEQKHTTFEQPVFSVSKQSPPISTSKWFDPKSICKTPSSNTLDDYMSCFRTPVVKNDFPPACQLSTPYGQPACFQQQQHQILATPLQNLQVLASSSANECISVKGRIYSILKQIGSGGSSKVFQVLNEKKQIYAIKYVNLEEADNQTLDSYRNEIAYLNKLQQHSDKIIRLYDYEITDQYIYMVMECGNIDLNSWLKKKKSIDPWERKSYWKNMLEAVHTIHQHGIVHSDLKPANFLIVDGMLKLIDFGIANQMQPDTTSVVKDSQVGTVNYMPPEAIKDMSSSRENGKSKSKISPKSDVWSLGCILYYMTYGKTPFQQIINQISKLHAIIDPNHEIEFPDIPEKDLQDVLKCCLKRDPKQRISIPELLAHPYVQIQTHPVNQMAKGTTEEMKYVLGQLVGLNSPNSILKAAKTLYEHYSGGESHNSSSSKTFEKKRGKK
# [5] = system: T3, Receptor-type tyrosine-protein kinase FLT3 (Homo sapiens), P36888 [D835Y]; settings: at 1 µM
# T3 sequence (whole entry): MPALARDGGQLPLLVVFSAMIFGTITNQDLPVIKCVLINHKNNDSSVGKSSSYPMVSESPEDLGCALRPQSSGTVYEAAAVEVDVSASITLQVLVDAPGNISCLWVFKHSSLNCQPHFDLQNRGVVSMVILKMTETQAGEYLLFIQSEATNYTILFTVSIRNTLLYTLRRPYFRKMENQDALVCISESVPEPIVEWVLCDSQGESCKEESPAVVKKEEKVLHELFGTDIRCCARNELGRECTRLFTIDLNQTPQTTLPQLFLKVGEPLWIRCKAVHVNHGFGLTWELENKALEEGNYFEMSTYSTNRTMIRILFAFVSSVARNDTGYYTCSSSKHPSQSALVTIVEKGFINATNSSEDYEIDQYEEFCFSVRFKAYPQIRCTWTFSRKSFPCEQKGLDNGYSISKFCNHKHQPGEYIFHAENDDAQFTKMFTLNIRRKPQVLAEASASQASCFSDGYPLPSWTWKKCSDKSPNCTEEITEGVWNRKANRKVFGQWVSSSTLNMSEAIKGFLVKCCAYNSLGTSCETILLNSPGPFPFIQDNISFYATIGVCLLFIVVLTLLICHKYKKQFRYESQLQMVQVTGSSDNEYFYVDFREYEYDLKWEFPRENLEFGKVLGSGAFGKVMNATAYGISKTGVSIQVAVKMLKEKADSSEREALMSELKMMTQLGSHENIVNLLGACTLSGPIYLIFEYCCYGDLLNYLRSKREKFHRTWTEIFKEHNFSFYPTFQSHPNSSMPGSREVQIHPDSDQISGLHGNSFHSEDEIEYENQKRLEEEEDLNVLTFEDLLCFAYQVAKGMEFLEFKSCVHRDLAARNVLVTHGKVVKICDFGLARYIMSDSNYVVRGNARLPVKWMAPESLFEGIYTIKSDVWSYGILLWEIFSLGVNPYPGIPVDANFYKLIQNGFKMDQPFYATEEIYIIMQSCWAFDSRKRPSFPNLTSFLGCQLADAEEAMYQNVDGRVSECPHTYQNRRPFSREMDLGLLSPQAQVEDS
# [6] = molecular target: Vascular endothelial growth factor receptor 3 (Homo sapiens) (UniProt P35916); settings: at 1 µM
# [7] = molecular target: Macrophage colony-stimulating factor 1 receptor (Homo sapiens) (UniProt P07333); settings: at 0.1 µM
# [8] = molecular target: Macrophage colony-stimulating factor 1 receptor (Homo sapiens) (UniProt P07333); settings: at 1 µM
# [9] = molecular target: Tyrosine-protein kinase Fyn (Homo sapiens) (UniProt P06241); settings: at 0.1 µM
# [10] = molecular target: Tyrosine-protein kinase Fyn (Homo sapiens) (UniProt P06241); settings: at 1 µM
# [11] = molecular target: Tyrosine-protein kinase HCK (Homo sapiens) (UniProt P08631); settings: at 0.1 µM
# [12] = molecular target: Tyrosine-protein kinase HCK (Homo sapiens) (UniProt P08631); settings: at 1 µM
# [13] = molecular target: Insulin-like growth factor 1 receptor (Homo sapiens) (UniProt P08069); settings: at 0.1 µM
# [14] = molecular target: Insulin-like growth factor 1 receptor (Homo sapiens) (UniProt P08069); settings: at 1 µM
# [15] = molecular target: Insulin receptor (Homo sapiens) (UniProt P06213); settings: at 0.1 µM
# [16] = molecular target: Insulin receptor (Homo sapiens) (UniProt P06213); settings: at 1 µM
# [17] = molecular target: Insulin receptor-related protein (Homo sapiens) (UniProt P14616); settings: at 0.1 µM
# [18] = molecular target: Insulin receptor-related protein (Homo sapiens) (UniProt P14616); settings: at 1 µM
# [19] = molecular target: T4, Tyrosine-protein kinase ITK/TSK (Homo sapiens) (UniProt Q08881); settings: at 0.1 µM;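 also: mean percent inhibition of ITK from the GSK PKIS screen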
# T4 sequence (whole entry): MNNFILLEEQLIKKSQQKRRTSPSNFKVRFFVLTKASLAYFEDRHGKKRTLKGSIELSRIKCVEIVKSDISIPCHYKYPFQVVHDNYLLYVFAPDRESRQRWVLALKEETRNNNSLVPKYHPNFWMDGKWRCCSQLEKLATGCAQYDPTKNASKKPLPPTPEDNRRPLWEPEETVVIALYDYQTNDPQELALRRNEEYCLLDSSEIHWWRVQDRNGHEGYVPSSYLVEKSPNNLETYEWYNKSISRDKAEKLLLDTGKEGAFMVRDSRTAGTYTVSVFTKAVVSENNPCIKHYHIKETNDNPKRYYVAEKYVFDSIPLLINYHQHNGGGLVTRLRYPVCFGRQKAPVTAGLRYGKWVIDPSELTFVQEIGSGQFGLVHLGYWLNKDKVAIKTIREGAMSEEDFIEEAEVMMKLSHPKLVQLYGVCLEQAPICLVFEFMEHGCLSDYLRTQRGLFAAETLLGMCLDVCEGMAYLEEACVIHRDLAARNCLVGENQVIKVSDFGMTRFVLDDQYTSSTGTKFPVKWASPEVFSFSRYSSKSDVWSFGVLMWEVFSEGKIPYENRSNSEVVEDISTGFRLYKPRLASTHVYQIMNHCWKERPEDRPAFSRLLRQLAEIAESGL
# [20] = molecular target: Vascular endothelial growth factor receptor 3 (Homo sapiens) (UniProt P35916); settings: at 0.1 µM
# Chain of Vascular endothelial growth factor receptor 3 (Homo sapiens) (P35916 whole entry): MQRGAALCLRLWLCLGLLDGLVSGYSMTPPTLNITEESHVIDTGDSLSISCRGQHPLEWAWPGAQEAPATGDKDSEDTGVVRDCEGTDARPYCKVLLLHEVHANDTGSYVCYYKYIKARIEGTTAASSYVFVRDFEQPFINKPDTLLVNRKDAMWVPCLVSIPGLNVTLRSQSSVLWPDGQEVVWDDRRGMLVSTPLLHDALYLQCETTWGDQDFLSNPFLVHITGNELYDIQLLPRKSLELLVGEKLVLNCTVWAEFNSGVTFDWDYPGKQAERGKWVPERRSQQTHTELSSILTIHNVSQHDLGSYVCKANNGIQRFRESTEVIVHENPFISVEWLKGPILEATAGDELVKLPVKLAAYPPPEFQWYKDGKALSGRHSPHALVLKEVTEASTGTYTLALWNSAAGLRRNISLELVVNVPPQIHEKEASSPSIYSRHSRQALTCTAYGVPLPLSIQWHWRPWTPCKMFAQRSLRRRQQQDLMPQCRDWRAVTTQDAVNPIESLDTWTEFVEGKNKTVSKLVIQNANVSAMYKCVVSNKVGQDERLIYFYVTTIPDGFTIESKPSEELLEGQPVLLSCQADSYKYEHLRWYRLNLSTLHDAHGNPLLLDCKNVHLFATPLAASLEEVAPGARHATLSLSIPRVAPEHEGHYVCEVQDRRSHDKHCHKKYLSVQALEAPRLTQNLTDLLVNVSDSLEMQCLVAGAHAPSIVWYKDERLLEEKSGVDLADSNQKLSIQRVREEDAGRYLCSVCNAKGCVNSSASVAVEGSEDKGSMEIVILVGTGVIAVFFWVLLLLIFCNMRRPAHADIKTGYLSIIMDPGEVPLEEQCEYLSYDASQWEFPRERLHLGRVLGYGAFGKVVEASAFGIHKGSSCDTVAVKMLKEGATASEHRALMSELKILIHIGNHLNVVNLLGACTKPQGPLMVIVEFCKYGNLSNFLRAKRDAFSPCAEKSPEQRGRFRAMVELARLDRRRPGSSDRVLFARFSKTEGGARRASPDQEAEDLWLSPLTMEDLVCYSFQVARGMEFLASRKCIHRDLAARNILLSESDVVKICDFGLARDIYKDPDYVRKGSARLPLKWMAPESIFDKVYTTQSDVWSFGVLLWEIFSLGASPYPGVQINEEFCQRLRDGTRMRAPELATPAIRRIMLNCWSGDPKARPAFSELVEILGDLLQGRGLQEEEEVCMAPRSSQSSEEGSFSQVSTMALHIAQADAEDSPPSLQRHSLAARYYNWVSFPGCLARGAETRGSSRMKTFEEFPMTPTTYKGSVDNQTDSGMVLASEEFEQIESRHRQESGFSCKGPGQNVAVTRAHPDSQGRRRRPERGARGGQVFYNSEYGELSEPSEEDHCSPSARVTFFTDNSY
# Chain of Tyrosine-protein kinase Fyn (Homo sapiens) (P06241 2-537 limits assumed): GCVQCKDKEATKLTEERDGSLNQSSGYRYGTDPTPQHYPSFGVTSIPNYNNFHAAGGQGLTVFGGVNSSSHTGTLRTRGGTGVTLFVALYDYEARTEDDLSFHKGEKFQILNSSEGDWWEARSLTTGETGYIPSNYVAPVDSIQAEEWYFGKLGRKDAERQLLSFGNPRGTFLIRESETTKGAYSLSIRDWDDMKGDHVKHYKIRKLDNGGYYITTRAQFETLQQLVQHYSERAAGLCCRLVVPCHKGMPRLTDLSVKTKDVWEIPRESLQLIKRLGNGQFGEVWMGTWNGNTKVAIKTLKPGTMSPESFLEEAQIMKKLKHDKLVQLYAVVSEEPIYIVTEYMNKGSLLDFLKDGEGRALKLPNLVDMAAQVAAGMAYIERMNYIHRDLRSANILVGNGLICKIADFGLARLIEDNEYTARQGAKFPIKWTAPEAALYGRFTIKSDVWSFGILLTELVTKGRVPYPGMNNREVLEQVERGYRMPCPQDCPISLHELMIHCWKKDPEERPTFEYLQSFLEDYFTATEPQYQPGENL
# Chain of Insulin receptor-related protein (Homo sapiens) (P14616 27-742 limits assumed): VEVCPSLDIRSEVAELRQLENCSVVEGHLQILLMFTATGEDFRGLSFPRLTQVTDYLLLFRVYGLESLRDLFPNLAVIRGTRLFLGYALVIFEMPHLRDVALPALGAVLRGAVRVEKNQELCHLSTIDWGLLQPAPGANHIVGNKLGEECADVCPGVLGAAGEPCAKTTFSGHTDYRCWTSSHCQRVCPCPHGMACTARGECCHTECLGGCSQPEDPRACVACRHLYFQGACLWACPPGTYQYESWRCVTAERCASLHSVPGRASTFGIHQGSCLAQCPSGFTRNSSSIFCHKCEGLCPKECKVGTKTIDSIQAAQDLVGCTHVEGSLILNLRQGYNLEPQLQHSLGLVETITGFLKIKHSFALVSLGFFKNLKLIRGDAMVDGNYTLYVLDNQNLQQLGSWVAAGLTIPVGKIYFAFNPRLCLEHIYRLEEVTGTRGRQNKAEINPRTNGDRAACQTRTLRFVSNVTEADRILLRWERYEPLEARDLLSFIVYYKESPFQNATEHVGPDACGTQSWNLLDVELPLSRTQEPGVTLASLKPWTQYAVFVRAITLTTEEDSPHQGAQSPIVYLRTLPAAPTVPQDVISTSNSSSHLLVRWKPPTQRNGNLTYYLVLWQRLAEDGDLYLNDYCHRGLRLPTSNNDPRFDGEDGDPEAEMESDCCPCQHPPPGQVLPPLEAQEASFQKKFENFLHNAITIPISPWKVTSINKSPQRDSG
# Chain of Insulin receptor-related protein (Homo sapiens) (P14616 747-1297 limits assumed): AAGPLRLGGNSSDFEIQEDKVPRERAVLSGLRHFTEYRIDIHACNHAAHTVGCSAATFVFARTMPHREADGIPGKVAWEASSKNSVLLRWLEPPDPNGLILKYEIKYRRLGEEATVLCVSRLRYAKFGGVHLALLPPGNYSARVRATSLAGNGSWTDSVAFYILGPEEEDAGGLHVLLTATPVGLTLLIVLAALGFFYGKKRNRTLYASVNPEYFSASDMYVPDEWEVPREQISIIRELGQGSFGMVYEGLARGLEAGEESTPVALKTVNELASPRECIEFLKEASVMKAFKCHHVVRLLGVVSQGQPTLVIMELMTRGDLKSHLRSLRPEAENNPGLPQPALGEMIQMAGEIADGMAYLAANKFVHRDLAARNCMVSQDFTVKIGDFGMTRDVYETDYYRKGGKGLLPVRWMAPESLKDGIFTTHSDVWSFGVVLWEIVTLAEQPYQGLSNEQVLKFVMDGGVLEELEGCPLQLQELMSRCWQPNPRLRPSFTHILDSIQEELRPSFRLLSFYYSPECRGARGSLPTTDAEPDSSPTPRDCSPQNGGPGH
# Chain of Insulin-like growth factor 1 receptor (Homo sapiens) (P08069 31-736 limits assumed): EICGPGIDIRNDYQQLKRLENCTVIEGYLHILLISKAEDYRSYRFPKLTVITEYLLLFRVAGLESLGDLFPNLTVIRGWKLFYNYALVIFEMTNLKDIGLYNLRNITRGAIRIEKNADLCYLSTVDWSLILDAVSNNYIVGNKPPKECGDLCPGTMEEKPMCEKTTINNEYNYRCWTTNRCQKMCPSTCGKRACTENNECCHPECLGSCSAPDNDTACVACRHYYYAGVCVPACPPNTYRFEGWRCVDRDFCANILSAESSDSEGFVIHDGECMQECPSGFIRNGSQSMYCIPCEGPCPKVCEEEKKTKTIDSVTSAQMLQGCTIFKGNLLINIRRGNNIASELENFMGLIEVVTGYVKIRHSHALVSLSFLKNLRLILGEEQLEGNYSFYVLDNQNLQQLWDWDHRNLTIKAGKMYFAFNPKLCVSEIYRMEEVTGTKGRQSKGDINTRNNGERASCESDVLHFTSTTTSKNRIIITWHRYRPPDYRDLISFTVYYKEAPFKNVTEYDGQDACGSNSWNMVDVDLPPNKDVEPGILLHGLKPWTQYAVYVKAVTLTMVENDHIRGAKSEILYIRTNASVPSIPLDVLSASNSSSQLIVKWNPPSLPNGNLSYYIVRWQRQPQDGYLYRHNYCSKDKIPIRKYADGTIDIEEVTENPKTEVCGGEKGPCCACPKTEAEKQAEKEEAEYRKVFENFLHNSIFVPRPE
# Chain of Insulin-like growth factor 1 receptor (Homo sapiens) (P08069 741-1367 limits assumed): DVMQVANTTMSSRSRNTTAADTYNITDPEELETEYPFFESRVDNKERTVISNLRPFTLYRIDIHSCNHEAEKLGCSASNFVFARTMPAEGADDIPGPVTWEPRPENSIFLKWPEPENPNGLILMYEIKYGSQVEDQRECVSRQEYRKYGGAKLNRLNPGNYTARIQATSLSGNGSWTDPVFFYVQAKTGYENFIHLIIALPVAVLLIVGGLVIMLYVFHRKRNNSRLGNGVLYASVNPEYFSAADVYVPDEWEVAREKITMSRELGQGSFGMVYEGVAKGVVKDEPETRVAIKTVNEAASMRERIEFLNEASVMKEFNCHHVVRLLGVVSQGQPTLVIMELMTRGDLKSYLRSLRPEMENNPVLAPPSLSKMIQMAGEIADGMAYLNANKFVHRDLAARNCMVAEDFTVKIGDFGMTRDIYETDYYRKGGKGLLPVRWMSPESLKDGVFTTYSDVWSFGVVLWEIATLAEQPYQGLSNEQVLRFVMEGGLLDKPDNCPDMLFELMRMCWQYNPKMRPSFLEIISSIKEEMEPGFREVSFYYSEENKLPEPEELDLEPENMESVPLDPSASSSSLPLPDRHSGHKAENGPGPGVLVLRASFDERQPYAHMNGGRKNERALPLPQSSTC
# Chain of Tyrosine-protein kinase HCK (Homo sapiens) (P08631 2-526 limits assumed): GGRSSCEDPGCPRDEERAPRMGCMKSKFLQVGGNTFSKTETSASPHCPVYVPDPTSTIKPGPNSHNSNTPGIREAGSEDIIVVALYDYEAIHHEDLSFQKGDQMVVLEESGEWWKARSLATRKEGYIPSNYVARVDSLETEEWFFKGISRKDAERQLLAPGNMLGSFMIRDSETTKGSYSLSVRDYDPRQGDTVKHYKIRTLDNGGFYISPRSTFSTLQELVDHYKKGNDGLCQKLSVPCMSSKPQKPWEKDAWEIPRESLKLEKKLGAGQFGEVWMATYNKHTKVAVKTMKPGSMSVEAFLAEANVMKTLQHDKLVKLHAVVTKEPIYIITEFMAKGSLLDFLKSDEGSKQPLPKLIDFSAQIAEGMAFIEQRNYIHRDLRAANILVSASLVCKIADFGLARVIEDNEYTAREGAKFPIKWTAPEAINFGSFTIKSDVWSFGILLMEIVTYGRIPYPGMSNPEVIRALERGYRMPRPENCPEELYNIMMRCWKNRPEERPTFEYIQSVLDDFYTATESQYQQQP
Compound,inhibition [1] [%],inhibition [2] [%],inhibition [3] [%],inhibition [4] [%],inhibition [5] [%],inhibition [6] [%],inhibition [7] [%],inhibition [8] [%],inhibition [9] [%],inhibition [10] [%],inhibition [11] [%],inhibition [12] [%],inhibition [13] [%],inhibition [14] [%],inhibition [15] [%],inhibition [16] [%],inhibition [17] [%],inhibition [18] [%],inhibition [19] [%],inhibition [20] [%]
CN(C)CCCNc1nccc(-c2c(-c3ccc(F)cc3)nn3cc(C(F)(F)F)ccc23)n1,0.61,2.56,2.23,2.37,2.47,-6.61,2.1,2.47,-2.36,0.28,3.12,7.89,-7.12,-5.52,0.53,-0.49,2.55,0.73,-2.44,–
CNC(=O)c1cncc(/C=C/c2c(C)cccc2C)c1,2.51,1.18,0.2,1.49,5.46,-8.92,12,44.4,0.61,29.6,17.2,58.9,-3.76,-5.13,0.95,4.95,2.26,1.08,-3.14,–
COc1cc2ncn(-c3cc(OCCc4ccccc4)c(C(N)=O)s3)c2cc1OC,6.63,–,–,1.17,1.07,21,-0.81,4.7,2.91,2.86,2.34,11.2,1.99,2.07,2.51,0.56,2.17,2.64,1.33,1.49
CN(C)c1ccc2c(c1)/C(=C/Nc1ccc(S(N)(=O)=O)cc1)C(=O)N2,4.93,2.05,2.41,5.45,33.6,55,4.82,18.8,2.68,13.1,4.88,20.5,9.21,11.9,3.88,6.31,0.97,3.14,1.03,–
O=C1NC(=O)C(c2cccc(Cl)c2)=C1Nc1ccc(Cl)c(C(=O)O)c1,2.04,4.93,2.75,5.47,-3.79,12.2,-0.3,10.7,0.43,6.23,3.57,3.65,2.14,3.35,4.57,7.53,1.75,1.42,1.1,3.32
COc1ccc2cc(-c3c(-c4ccncc4)nc(-c4ccc([S+](C)[O-])cc4C)n3C)ccc2c1 (configuration not stated),-2.02,-0.27,-0.2,-1.41,4.56,9.41,–,–,1.51,1.8,-0.56,4.6,0.87,1.27,0.15,2.57,-0.96,1.18,0.02,2.68
CCS(=O)(=O)c1ccc(OC)c(Nc2ncc(-c3ccccc3Cl)o2)c1,6.89,0.86,3.51,–,17.4,29.9,9.53,40.3,2.29,19.1,4.06,11.8,1.62,5.87,-0.92,3.26,1.25,3.78,0.29,7.55
